Source: PubChem BioAssay (several laboratories)
Rows were chosen to be rich in hits. Some 9.3% of all compounds tested hit in one or more screens of this group.
Htt clearance = mutant huntingtin protein clearance; hit rate 0.42% among 47,000; HeLa Exon1htt(103Q)mCFP, aggregate imaging; zero = plate's median compound well; AID 853; inhibition, % at 1.5 µM;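 active means inhibition of aggregate fluorescence above about 70%, also judged a hit by eye on the cell image, limit read from the data, passing the limit was not always enough; inconclusive means no rule stated for this call; inactive means not judged a hit on image review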;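 further: cells exposed to compound for three days before fixation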
Fluor 339 460 = intrinsic fluorescence of library compounds, ex339/em460 – biochemical, MLSMR library, data from DPM-DC assay, artefact control, profiling panel | compound autofluorescence, ex339/em460 nm, NADH buffer; hits give high values; 1 = no-compound wells, NADH background | fluorescence fold increase at 10 µM | hit rate 5.5% among 65,000;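 active means at 10 µM, mean starting fluorescence two-fold or more over control wells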;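 further: signal is the first read of a kinetic run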
M1 agonist = M1 muscarinic receptor agonism; CHO-M1 cells, Fluo-4 calcium fluorescence, agonist mode; hits give high values; B-score at 10 µM; hit rate 3% among 64,000; AID 626;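 active means fluorescence rise, raw or as B-score row- and column-corrected plate score, outside the 99.7% band of its plate's samples, either direction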
Abs 340nm = absorbance at 340 nm; fold change at 10 µM; compound absorbance at 340 nm, fold over control; 65,000 tested, under 10 active;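 active means at 10 µM dose, initial 340 nm absorbance at least 2 fold that of control wells; inactive means change under 2 fold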;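 further: initial absorbance extrapolated from kinetic A340 decline of NADH oxidation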
M1 antagonist = blocks the rat M1 muscarinic receptor response to acetylcholine; B-score at 10 µM; hit rate 3.4% among 64,000; AID 628; P08482; CHO-M1 cells, Fluo-4 calcium, ACh EC80 antagonist mode; hits give low values;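 active means calcium fluorescence response, raw or row-and-column corrected B-score, differing from the plate sample mean either way at a set confidence level, mostly lower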
Target sequence (P08482 whole entry, looked up): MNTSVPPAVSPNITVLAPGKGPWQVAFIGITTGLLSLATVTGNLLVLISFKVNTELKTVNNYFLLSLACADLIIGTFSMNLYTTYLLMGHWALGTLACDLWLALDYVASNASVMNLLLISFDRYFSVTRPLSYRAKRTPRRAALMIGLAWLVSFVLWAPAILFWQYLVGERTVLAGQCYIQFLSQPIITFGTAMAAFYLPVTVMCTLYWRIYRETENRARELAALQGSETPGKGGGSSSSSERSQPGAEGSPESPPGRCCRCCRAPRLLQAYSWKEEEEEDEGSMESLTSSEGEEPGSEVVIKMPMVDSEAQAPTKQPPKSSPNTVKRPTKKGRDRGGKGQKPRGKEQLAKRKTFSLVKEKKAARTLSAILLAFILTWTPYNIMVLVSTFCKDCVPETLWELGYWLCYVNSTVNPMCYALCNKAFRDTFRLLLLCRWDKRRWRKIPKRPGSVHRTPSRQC
NADH coupling = inhibitors of enzymes used to reach an NAD/NADH endpoint; AID 774; IC50, µM (series often up to 10 µM), inactives show top-dose inhibition; hit rate 0.02% among 65,000; coupled PK/LDH NADH assays, four targets;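 active means single-dose screening hits from any of four coupled enzyme assays that gave an IC50 when retested across doses; inconclusive means no clear call, values can overlap the other calls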;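 further: the DPM-DC format reads NADH fluorescence rather than 340 nm absorbance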
An asterisk follows results filed as active; ? = inconclusive; . = no result given.

SMILES	Htt clearance	Fluor 339 460	M1 agonist	Abs 340nm	M1 antagonist	NADH coupling
Cc1[nH]n(-c2ccc([N+](=O)[O-])cc2)c(=O)c1C=NCCN1CCN(C(=O)c2ccccc2)CC1	-4	.	.	.	.	.
Cc1cccn2c(=O)c3cc(C(=O)NC(C)C)c(=N)n(Cc4ccncc4)c3nc12	.	3.7*	.	1	.	7%
CCCN(CCO)CCCc1ccccc1	33	.	.	.	.	.
O=c1cc(CN2CCN(Cc3ccccc3)CC2)c2cc(Cl)ccc2o1	7	1.1	0.39	1	-0.62	9%
Cc1ccc2c(c1)c1cccc3c1n2CCN3CCC(N)=O	26	2.2*	0.41	1.1	-0.62	11%
Cc1ccc(S(=O)(=O)Nc2ccccc2C(N)=O)cc1	-4	3.9*	-0.3	1.1	-0.73	3%
O=C(OCC(=O)N1CCN(C(=O)c2ccco2)CC1)c1cc(-c2ccccc2)nc2ccccc12	44	1.6	0.76	1	-0.037	5%
CC(=O)COc1ccc2c3c(c(=O)oc2c1C)CCCCC3	-17	3.8*	-0.33	1.2	-1.6	5%
Cc1[nH]nc2c1-c1nc3ccccc3nc1C(C)(C)C2	.	3.9*	0.91	1.1	1.3	10%
COC(=O)Nc1c(-c2ccccc2)nc2ccc(C)cn12	.	3.8*	0.14	1.1	0.15	9%
Cc1cc(-c2nsc(=O)o2)c(S(C)(=O)=O)s1	.	1.1	.	0.99	.	5%
Cc1nc(NC2=NCN(Cc3cccnc3)CN2)nc2ccccc12	.	1.1	0.78	1	-11*	4%
CC(C)C(=O)Nc1ccc2c(c1)C(=O)N(CCC(=O)O)C2=O	.	2.3*	0.44	1	-0.062	2%
Cc1c(C)c2cc(Cl)c(OCc3nn[nH]n3)cc2oc1=O	-87	3.8*	-0.83	1.1	-0.51	7%
COc1ccccc1S(=O)Cc1ccc(C(=O)NC2CCCC2)o1 (configuration not stated)	30	1.1	-0.21	1	0.23	1%
O=c1nc2n(c3ccccc13)Cc1ccccc1-2	.	1.5	0.23	1	0.77	6%
COc1cccc(C(=O)Nc2ccc(-c3nc4ccccc4o3)c(O)c2)c1	-2	2.1*	-0.033	1.2	-0.0047	8%
CCCS(=O)(=O)c1c(S(=O)(=O)CCC)c2c3ccccc3ccn2c1C(N)=O	-31	0.99	1.9	1	0.3	8%
O=c1[nH]c2cc(Cl)cc(Cl)c2[nH]c1=O	-69	2.5*	0.098	1	0.31	13%
CC1=C(C(=O)N2CCOCC2)C(c2ccccc2F)C2=C(CC(C)(C)CC2=O)N1 (configuration not stated)	.	4.8*	-0.91	1.1	0.0015	4%
Cc1oc2cc3c(C(=O)N4CCN(C)CC4)c(C)oc3cc2c1C(=O)N1CCN(C)CC1	.	1	-0.39	1	-0.083	12%
O=C(NCCN1CCN(C(=O)c2cc3ccccc3oc2=O)CC1)c1cc2ccccc2oc1=O	.	1.3	-0.84	1.1	0.0022	7%
Cc1ccc(CN2C(=O)CCC2C(=O)NC(C)C)cc1 (configuration not stated)	48	1.1	0.55	1	0.52	7%
COc1cc(NC(=O)Nc2cccc(C(C)=O)c2)cc(OC)c1OC	75*	1	0.67	1	-0.47	2%
N#Cc1nc(-c2ccco2)oc1NCc1cccnc1	17	2.1*	-0.36	1	0.3	19%
SMILES	Htt clearance	Fluor 339 460	M1 agonist	Abs 340nm	M1 antagonist	NADH coupling
COc1ccc2cc3cc(C(=O)N4CCN(Cc5ccc6c(c5)OCO6)CC4)oc3nc2c1	49	5*	3	1.1	0.7	8%
N#Cc1c(-c2ccccc2)cc(-c2ccco2)c(C#N)c1N	.	2.3*	-1.7	1.1	-0.0039	4%
O=C(OCC(=O)N1CCN(C(=O)c2ccco2)CC1)c1ccccc1C(=O)c1ccccc1	-16	1	0.85	1	-0.052	4%
COc1ccc(-c2ccc(-c3noc(C)n3)c(OC)n2)cc1	-6	3.8*	0.35	1.2	0.31	7%
Cc1ccc(CNC(=O)CSc2nc(N3CCCCC3)nc(N3CCCCC3)n2)cc1	69	1.1	0.81	1	0.34	3%
Cc1cc(NC(=O)CSc2nnnn2C2CCCC2)no1	44	2.8*	-0.34	1.1	0.13	17%
C#CCSc1nnc(-c2ccc(OC)cc2)o1	8	.	.	.	.	.
CN(C)CCNc1ncnc2c1cnn2-c1ccc(Cl)cc1	.	1.1	0.24	1	-1	1%
Cc1onc(-c2c(F)cccc2Cl)c1C(=O)NC1CCSC1=O (configuration not stated)	-80	.	.	.	.	.
COCC(=O)Nc1nc2n(n1)C(c1ccccc1)CC(c1ccc(OC)cc1)N2 (configuration not stated)	35	2.7*	-2	1.1	-0.059	8%
CC(C)Cc1cc(C(=O)O)n[nH]1	4	2*	0.019	1	-0.049	16%
CCOc1ccc(-c2nc(C#N)c(N3CCN(Cc4ccccc4)CC3)o2)cc1	-192	1.8	-0.34	1.1	0.16	6%
COc1ccc2[nH]c3c(N4CCN(Cc5ccc6c(c5)OCO6)CC4)ncnc3c2c1	-26	2.3*	-0.17	1.1	-1.2	5%
O=c1c2[nH]c3ccc(F)cc3c2ncn1CCCN1CCOCC1	-8	1.6	-0.67	1	0.16	9%
COC(=O)c1cc(COc2ccc3c(c2)oc(=O)c2ccccc23)c(C)o1	-44	.	.	.	.	.
COc1cccc(OC)c1C(=O)Nc1cccc(C(C)=O)c1	7	1	0.42	0.99	0.7	3%
COc1cc2[nH]c(=S)n(NC(=O)CC(C)C)c(=O)c2cc1OC	42	1.1	1.8	1.1	-0.032	8%
CCCC(=O)Nc1ccc2c(c1)nc(CN1CCCCC1)n2C	25	1.2	0.17	1	-0.31	2%
Cc1c(NC(=O)c2nn(C)c(=O)c3ccccc23)c(=O)n(-c2ccccc2)n1C	.	1	-0.048	1	0.0038	2%
NC(=O)CSc1nnc(-c2cccnc2)n1CCc1ccccc1	.	0.82	0.072	1	0.025	8%
CC(=O)N1CCN(c2nc3cc4c(cc3nc2NS(=O)(=O)c2ccccc2)OCCO4)CC1	.	2.7*	0.16	1.1	0.11	13%
Cn1cnnc1Sc1nc2ccccc2nc1NS(=O)(=O)c1ccccc1	.	1.6	-0.043	1.1	-0.061	10%
O=C(O)CCN1C(=O)C(=C2CCCCCC2)SC1=S	.	0.93	0.0022	1.2	-0.029	16%
O=C(NCc1ccc(OC(F)(F)F)cc1)C1CC(c2c(Cl)cccc2Cl)=NO1 (configuration not stated)	-7	.	.	.	.	.
COc1ccccc1CCNC(=O)c1ccoc1C	.	1.1	0.0055	1	0.47	8%
COc1cc2nc3c4ccccc4n(CC#N)c3nc2cc1OC	-8	3.8*	-0.4	1.1	0.81	8%
